Screening data: PubChem, Broad Institute
U2OS ROS induce: inducers of reactive oxygen species in cancer cells. U2OS ROS induction, H2DCF-DA fluorescence. ROS induction (% of piperlongumine), % at 10 µM. hit rate 2% among 46,000. AID 624156; in the data active means ROS induction above about 79%, passing the limit was not always enough
YB-1 expr inh: YB-1 expression inhibition | U2OS, qRT-PCR YB-1 vs CDIP delta delta Cp, 16 h; active compounds read high; zero = DMSO, each unit about twofold | delta delta Cp (YB-1 minus CDIP) (test concentration not listed) | hit rate 0.37% among 30,000 | AID 434959;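 active means delta delta Cp rounded down to an integer at or above 3, about 3 SD of DMSO wells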;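 further: higher means less YB-1 transcript or more CDIP transcript relative to DMSO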
Of the large screens only hits and unclear results are named; the others gave an inactive call. Compounds with a hit are over-represented: about 2.3% of the library has one in this group of screens.

COc1ccc(S(=O)(=O)N(C)C[C@@H]2OCCCC[C@@H](C)Oc3ccc(NS(=O)(=O)c4cccs4)cc3C(=O)N([C@H](C)CO)C[C@@H]2C)cc1	U2OS ROS induce 114.6
COc1ccc(S(=O)(=O)N(C)C[C@@H]2Oc3ccc(NC(=O)Nc4ccccc4)cc3CC(=O)N([C@@H](C)CO)C[C@@H]2C)cc1	U2OS ROS induce 112
N#Cc1c(-c2ccccc2Cl)c(C#N)c2nc3ccccc3n2c1N	none (no result: YB-1 expr inh)
CC(=O)Nc1ccccc1NC(=O)COc1ccc([N+](=O)[O-])cc1	none (no result: YB-1 expr inh)
COc1ccc([Si](C)(C)[C@@H]2[C@@H](CCO)O[C@]3(C(=O)N(Cc4ccc(NC(=O)[C@H](C)O)cc4)c4ccccc43)[C@H]2C)cc1	U2OS ROS induce 90.8
COc1ccc(C#Cc2cnc3c(c2)C(=O)N([C@H](C)CO)C[C@H](C)[C@H](CN(C)C(=O)Nc2cccc4ccccc24)O3)cc1OC	U2OS ROS induce 148
C[C@@H]1CN([C@@H](C)CO)C(=O)c2cccc(NC(=O)C3CC3)c2O[C@H]1CN(C)Cc1ccc(Oc2ccccc2)cc1	none
Cc1cc(NCCO)n2c(nc3ccccc32)c1C#N	none (no result: YB-1 expr inh)
C[C@@H]1CCCCO[C@H](CN(C)S(=O)(=O)c2ccc(F)cc2)[C@@H](C)CN([C@H](C)CO)C(=O)c2cc(NC(=O)NC3CCCCC3)ccc2O1	U2OS ROS induce 166
COc1ccc2c(c1)c(=O)oc1cc(OC(C)C)ccc12	U2OS ROS induce 114
O=C(CSc1nc2ccccc2c2nc3ccccc3n12)NCCc1ccccc1	none (no result: YB-1 expr inh)
COc1ccc(NC(=O)Nc2ccc3c(c2)CC(=O)N([C@@H](C)CO)C[C@H](C)[C@H](CN(C)S(=O)(=O)c2ccc(F)cc2)O3)cc1	U2OS ROS induce 97
CC1=C(C(=O)OC(C)C)C(c2ccccc2)NC(=S)N1 (configuration not stated)	none
C[C@@H]1CN([C@@H](C)CO)C(=O)CCCn2cc(nn2)CO[C@@H]1CN(C)S(=O)(=O)c1ccc(-c2ccccc2)cc1	none
C[C@@H]1CN([C@@H](C)CO)C(=O)c2cccc(NC(=O)C3CCCCC3)c2O[C@@H]1CN(C)S(=O)(=O)c1cn(C)cn1	none
COc1ccc(S(=O)(=O)N(C)C[C@H]2Oc3ccc(NC(=O)Nc4ccc(F)cc4)cc3C(=O)N([C@H](C)CO)C[C@@H]2C)cc1	none
COc1ccc(-c2cc(C(F)(F)F)n3nc(C(=O)NCc4ccco4)cc3n2)cc1OC	none (no result: YB-1 expr inh)
Cc1ccc(S(=O)(=O)Nc2cccc3c2O[C@H](CN(C)Cc2ccc(-c4ccccc4)cc2)[C@H](C)CN([C@H](C)CO)C3=O)cc1	none
COc1ccc(S(=O)(=O)N(C)C[C@@H]2Oc3ccc(NC(=O)Nc4ccc(F)cc4)cc3C(=O)N([C@H](C)CO)C[C@@H]2C)cc1	U2OS ROS induce 130
COc1ccccc1CC(=O)Nc1cc([N+](=O)[O-])ccc1OC	none (no result: YB-1 expr inh)
COC(=O)CNC(=O)c1cn(-c2ccccc2)nc1-c1cccs1	none (no result: YB-1 expr inh)
Cc1cc(C(=O)Nc2cccc3c2O[C@H](CN(C)Cc2ccncc2)[C@H](C)CN([C@@H](C)CO)C3=O)n(C)n1	none
COc1cc2c(cc1OC)CN(C(=O)CSc1n[nH]c(N)n1)CC2	none (no result: YB-1 expr inh)
CCc1cc(=O)oc2c(C)c(OCC(N)=O)ccc12	none (no result: YB-1 expr inh)
CCOC(=O)c1cnc2c(ccc3ccccc32)c1NCCOC(=O)c1cccnc1	U2OS ROS induce 248 (no result: YB-1 expr inh)
COc1ccc(S(=O)(=O)N(C)CC(=O)Nc2ccccc2OC)cc1Cl	none (no result: YB-1 expr inh)
COc1cccc(S(=O)(=O)N(C)C[C@@H]2Oc3ncc(C#Cc4ccc(F)cc4)cc3C(=O)N([C@H](C)CO)C[C@@H]2C)c1	U2OS ROS induce 103
C[C@@H]1CN([C@@H](C)CO)C(=O)c2cc(NC(=O)CCN3CCOCC3)ccc2O[C@@H]1CN(C)C(=O)Nc1ccc2c(c1)OCO2	none
C[C@@H]1CN([C@H](C)CO)C(=O)c2cc(NC(=O)Nc3ccc(F)cc3)ccc2O[C@@H]1CN(C)C(=O)Nc1ccc2c(c1)OCO2	none
C[C@H](CO)N1C[C@H](C)[C@H](CN(C)Cc2ccc(-c3ccccc3)cc2)Oc2ccc(NC(=O)Cc3cn(C)c4ccccc34)cc2CC1=O	none
Cc1noc(C)c1NC(=O)N(C)C[C@@H]1Oc2c(NC(=O)Nc3ccc4c(c3)OCO4)cccc2C(=O)N([C@H](C)CO)C[C@@H]1C	none
COc1cc(O)c(C(=O)Cc2ccc(Cl)cc2)c(OC)c1	none (no result: YB-1 expr inh)
CC1CCc2c(sc(/N=C/C=C/c3ccccc3)c2C#N)C1 (configuration not stated)	none (no result: YB-1 expr inh)
N#CC(C#N)Cc1ccc(O)cc1	none
COc1ccc(CSc2nnc(CSc3cccs3)n2C)cc1	U2OS ROS induce 87
S=C1NCN(C2CCCCC2)CN1	none
COc1ccc(C#Cc2cnc3c(c2)C(=O)N([C@H](C)CO)C[C@H](C)[C@H](CN(C)C(=O)NC2CCCCC2)O3)cc1OC	U2OS ROS induce 135
O=C(NCCCc1nc2ccccc2n1CCCOc1ccccc1)c1ccco1	none (no result: YB-1 expr inh)
Cc1ccc(S(=O)(=O)N(C)C[C@@H]2Oc3ncc(/C=C/c4ccccc4)cc3C(=O)N([C@H](C)CO)C[C@@H]2C)cc1	none
C[C@@H]1CN([C@H](C)CO)C(=O)Cc2cc(NS(=O)(=O)c3ccc(F)cc3)ccc2O[C@@H]1CN(C)Cc1ccc2c(c1)OCO2	none
COc1cc(O)c(C(=O)CCc2ccc(OC)c(OC)c2)c(OC)c1	YB-1 expr inh 4.9
CC(C)NC(=O)N(C)C[C@H]1Oc2ccc(NC(=O)CCN3CCOCC3)cc2C(=O)N([C@H](C)CO)C[C@H]1C	none
CC(=O)c1cccc(NC(=O)CSc2nc(N3CCCCC3)nc(N3CCCCC3)n2)c1	none (no result: YB-1 expr inh)
COc1cc2nc(-c3ccc4c(c3)C(=O)N(CC(C)C)C4=O)oc(=O)c2cc1OC	none (no result: YB-1 expr inh)
C[C@@H]1CN([C@@H](C)CO)C(=O)Cc2cc(NC(=O)Cc3cn(C)c4ccccc34)ccc2O[C@@H]1CN(C)Cc1ccc(-c2ccccc2)cc1	U2OS ROS induce 85
Cc1ccc(C)c(OCC(=O)Nc2cccc(-c3nc4ccccc4o3)c2)c1	none (no result: YB-1 expr inh)
Cc1ccc(S[C@]2(C(=O)NCCCN(C)C)CC(=O)N(C3CCCCC3)[C@@H]2c2ccc(CO)cc2I)cc1	none
C[C@H](CO)N1C[C@H](C)[C@H](CN(C)Cc2ccc(-c3ccccc3)cc2)Oc2ccc(NC(=O)CCC(F)(F)F)cc2C1=O	none
C[C@@H]1CCCCO[C@@H](CN(C)C(=O)Nc2ccc3c(c2)OCO3)[C@@H](C)CN([C@H](C)CO)C(=O)c2cc(NC(=O)Nc3cccc4ccccc34)ccc2O1	none
CCCCc1nc(Cl)c(CO)n1Cc1ccc(-c2ccccc2-c2nn[nH]n2)cc1	none
Cc1cc(C(F)(F)F)c2c(n1)sc1c(=O)[nH]c(C)nc12	U2OS ROS induce 95
